In PubChem BioAssay (Tox21):
Results filed as inconclusive are left out. A number with no mark means an inactive call. Calls follow the shape of the dose curve; as a rule, active = well fitted activation curve with a large enough effect in the repeat runs; inconclusive = weak or mixed curves; inactive = flat fitted curve, though single readings scatter.
% is scaled to controls: 0 for no effect and ±100 for the full control effect.

The compounds below were run against Nuclear receptor subfamily 1 group I member 2 (Homo sapiens) (UniProt O75469) (assay: Human pregnane X receptor (PXR) activation by small molecules, qHTS assay (AID 1346985; also: nearly all actives have a fitted effect of over 40% in size)). Conditions: DPX-2 HepG2 CYP3A4-luciferase, 24 h; series mostly up to 38.3 µM; activation: at the top concentration.
How it was run: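 DPX-2 cells (HepG2 co-transfected with a PXR response element and a CYP3A4-promoter luciferase construct) were seeded at 2,000 per well, rested 5 hr at 37C, then exposed to DMSO-dissolved compounds for 24 hr. Activation was read as luciferase luminescence.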
`O=C(CS(=O)Cc1ccco1)NC/C=C\COc1cc(CN2CCCCC2)ccn1` (stereo not drawn) was tested, and the “activation” value was 11.4%.
For `NCCS`, the “activation” value was -7.17%.
For `COP(=O)(OC)OC(c1ccc(Cl)cc1)P(=O)(OC)OC` (stereo not drawn), the “activation” value was 10.6%.
With `COc1ccc(-c2cc(=O)c3c(O)cc(O[C@@H]4O[C@H](CO[C@@H]5O[C@@H](C)[C@H](O)[C@@H](O)[C@H]5O)[C@@H](O)[C@H](O)[C@H]4O)cc3o2)cc1O` the “activation” value was -15.3%.
In the case of `C[C@H](N)[C@H](O)c1cccc(O)c1`, the “activation” value was 4.49% [at 17.1 µM].
For `COc1cc(C(=S)N2CCOCC2)cc(OC)c1OC`, the “activation” value was 1.69%.
For `CC(S)C(=O)NCC(=O)O` (stereo not drawn), the “activation” value was -1.55%.
For `Cc1cccc(C)c1OCC(C)N` (stereo not drawn), the “activation” value was 5.42%.
In the case of `CC(=O)CCCCn1c(=O)c2c(ncn2C)n(C)c1=O`, the “activation” value was 27.2% [at 17.1 µM].
`C[C@@H](O)[C@H]1C(=O)N2C(C(=O)O)=C(SCCN=CN)C[C@H]12` was tested, and the “activation” value was 1.94% [at 17.1 µM].
With `CCN1CCc2nc(N)oc2CC1` the “activation” value was -5.44%.
`C[C@H](CCC(=O)O)[C@H]1CC[C@H]2[C@@H]3C(=O)C[C@@H]4CC(=O)CC[C@]4(C)[C@H]3CC(=O)[C@]12C` was tested, and the “activation” value was -4.03%.
For `O=C1c2ccccc2C(=O)C1c1ccccc1`, the “activation” value was -1.76% [at 17.1 µM].
In the case of `Cc1cc2cc3c(C)cc(=O)oc3c(C)c2o1`, the “activation” value was 2.4% [at 17.1 µM].
For `CC(=C(CCOC(=O)C(C)C)SSC(CCOC(=O)C(C)C)=C(C)N(C=O)Cc1cnc(C)nc1N)N(C=O)Cc1cnc(C)nc1N`, the “activation” value was 5.48%.
For `Nc1ncnc(Nc2ccccc2)n1`, the “activation” value was 17.8%.
For `CO[C@@H]1[C@@H](OC(N)=O)[C@@H](O)[C@H](Oc2ccc3c(O)c(NC(=O)c4ccc(O)c(CC=C(C)C)c4)c(=O)oc3c2C)OC1(C)C`, the “activation” value was 3.43% [at 17.1 µM].
For `CCOc1cc(NC(C)=O)ccc1C(=O)OC`, the “activation” value was -2.68%.
